PubChem BioAssay (NCI)
Values joined by “and” are separate entries in the source; they are usually repeats but may differ in a detail not shown here. Identical values can stand only once. This is part of a sample that, as a whole, favours compounds with a hit. Of some 79,000 tested, about 15% had one in any assay. A number with no mark means an inactive call. Active and inactive are the calls of the source. Rule as the data show it: active = growth inhibition above about 70%; inactive = the rest.

Experiment: NCI Yeast Anticancer Drug Screen. Data for the rad50 strain (AID 155);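 also: 0% = growth of vehicle-only cultures of the same strain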
Details: S. cerevisiae rad50 strain growth inhibition; at 5.0 µM (retest, dose inferred, filed as 0.5); stronger effect = higher value
Description: Growth inhibition of yeast strains with defined genetic alterations is measured as a screen for potential anti-cancer activity. Selected strains with alterations in DNA damage repair or cell cycle control were exposed to compounds and growth inhibition was measured relative to vehicle treated controls. The strain used in this assay is rad50
`CC/C(=C\c1ccccc1)[N+](=O)[O-]` showed a growth inhibition of 64%. With `O=C([CH-]C(=O)c1ccccc1)c1ccccc1.O=C([CH-]C(=O)c1ccccc1)c1ccccc1.O=C([CH-]C(=O)c1ccccc1)c1ccccc1.[Nd+3].[OH3+]` the growth inhibition was 49%. In the case of `COC(=O)C1=C(C(=O)OC)C2(C)OC1c1ccccc12` (configuration not stated), the growth inhibition is reported as -5%. For `CC(=O)O.[RuH].c1ccc([PH+](c2ccccc2)c2ccccc2)cc1.c1ccc([PH+](c2ccccc2)c2ccccc2)cc1.c1ccc([PH+](c2ccccc2)c2ccccc2)cc1`, the growth inhibition was -10%. For `O=[N+]([O-])/C=C\C(Cl)(Cl)Cl`, the growth inhibition was 74% (active). For `COc1ccc(O)c(/C=C/[N+](=O)[O-])c1`, the growth inhibition was 16%. In the case of `COc1cc([N+](=O)[O-])c2ncccc2c1[N+](=O)[O-]`, the growth inhibition is reported as -1%. `O=S(O)O.O=S(O)O.[Co].[NH2-].[NH2-].[NH2-].[NH2-]` showed a growth inhibition of 7%. With `CCC(=O)O.[Ag]` the growth inhibition was 98% (active).

Same assay, conditions: S. cerevisiae rad50 strain growth inhibition; at 50.0 µM (retest, dose inferred, filed as 5.0); stronger effect = higher value
In the case of `CC/C(=C\c1ccccc1)[N+](=O)[O-]`, the growth inhibition is reported as 99% (active). In the case of `O=C([CH-]C(=O)c1ccccc1)c1ccccc1.O=C([CH-]C(=O)c1ccccc1)c1ccccc1.O=C([CH-]C(=O)c1ccccc1)c1ccccc1.[Nd+3].[OH3+]`, the growth inhibition is reported as 99% (active). With `COC(=O)C1=C(C(=O)OC)C2(C)OC1c1ccccc12` (configuration not stated) the growth inhibition was 96% (active). In the case of `CC(=O)O.[RuH].c1ccc([PH+](c2ccccc2)c2ccccc2)cc1.c1ccc([PH+](c2ccccc2)c2ccccc2)cc1.c1ccc([PH+](c2ccccc2)c2ccccc2)cc1`, the growth inhibition is reported as 75% (active). For `O=[N+]([O-])/C=C\C(Cl)(Cl)Cl`, the growth inhibition was 99% (active). In the case of `COc1ccc(O)c(/C=C/[N+](=O)[O-])c1`, the growth inhibition is reported as 99% (active). In the case of `COc1cc([N+](=O)[O-])c2ncccc2c1[N+](=O)[O-]`, the growth inhibition is reported as 23%. In the case of `O=S(O)O.O=S(O)O.[Co].[NH2-].[NH2-].[NH2-].[NH2-]`, the growth inhibition is reported as 21%. For `CCC(=O)O.[Ag]`, the growth inhibition was 98% (active).

Same assay, conditions: S. cerevisiae rad50 strain growth inhibition; at 50.0 µM; stronger effect = higher value
Compound `NCCN1CC2CCC(CC2)C1` has a growth inhibition of -53.1%. For `O=C(O)c1ccccc1`, the growth inhibition was -11.1% and -31.2%. `CCC1(c2ccccc2)C(=O)N(CCCl)C(=O)N(CCCl)C1=O` gave a growth inhibition of 27.7%. With `O=C([CH-]C(=O)c1ccccc1)c1ccccc1.O=C([CH-]C(=O)c1ccccc1)c1ccccc1.O=C([CH-]C(=O)c1ccccc1)c1ccccc1.[Nd+3].[OH3+]` the growth inhibition was 91.8% (active). In the case of `COC(=O)C1=C(C(=O)OC)C2(C)OC1c1ccccc12` (configuration not stated), the growth inhibition is reported as 98.2% (active). Work on `CNP1(NC)=NP(N(C)C)(N(C)C)=NP(N(C)C)(N(C)C)=N1` yielded a growth inhibition of -15.9%. For `CC(=O)O.[RuH].c1ccc([PH+](c2ccccc2)c2ccccc2)cc1.c1ccc([PH+](c2ccccc2)c2ccccc2)cc1.c1ccc([PH+](c2ccccc2)c2ccccc2)cc1`, the growth inhibition was 43.5%. With `CCCC[As](CCCC)SC1OC(COC(C)=O)C(OC(C)=O)C(OC(C)=O)C1OC(C)=O` (configuration not stated) the growth inhibition was 98.6% (active). For `[C-]#[O+].[C-]#[O+].[C-]#[O+].[Mo].c1ccc([PH+](CC[As](c2ccccc2)c2ccccc2)CC[As](c2ccccc2)c2ccccc2)cc1`, the growth inhibition was 11.4%. For `CCN(CCCl)c1cc(CN(C)C)cc(NC(=O)c2cc(C(=O)Nc3cc(CN(C)C)cc(N(CC)CCCl)c3)n(C)n2)c1`, the growth inhibition was 60.2%. With `CCOP(=O)(OCC)OCC` the growth inhibition was -4.1%. Compound `CCOP(=O)(CN(CCO)CCO)OCC` has a growth inhibition of -5.85%. Work on `Oc1ccc(C=NCC2CCCC[N-]2)c(O)c1.Oc1ccc(C=NCC2CCCC[N-]2)c(O)c1.[Ni+2]` (configuration not stated) yielded a growth inhibition of 7.3%. Compound `Clc1cc[c]([Pb]([Cl])([Cl])[c]2ccc(Cl)cc2)cc1` has a growth inhibition of 22.9%. In the case of `O=[N+]([O-])/C=C\C(Cl)(Cl)Cl`, the growth inhibition is reported as 91.7% (active). With `CCC1(OC(=O)CNC)C(=O)OCc2c1cc1n(c2=O)Cc2cc3ccccc3nc2-1` (configuration not stated) the growth inhibition was 78.7% (active). Work on `COc1ccc2nc3ccccc3nc2c1` (tested in a mixture with another compound) yielded a growth inhibition of 30.2%. With `COc1ccc(O)c(/C=C/[N+](=O)[O-])c1` the growth inhibition was 99.4% (active). With `[N-]=[N+]=NP1(=O)OC(c2ccccc2)=CCN1c1ccccc1` (configuration not stated) the growth inhibition was -9.2%. `CCOC(CNCc1cccnc1)OCC` showed a growth inhibition of -20.7%. With `COc1cc([N+](=O)[O-])c2ncccc2c1[N+](=O)[O-]` the growth inhibition was 85% (active). In the case of `O=S(O)O.O=S(O)O.[Co].[NH2-].[NH2-].[NH2-].[NH2-]`, the growth inhibition is reported as -5.55%. `CN1CN(c2ccccc2)C2(CCN(CCCSc3ccccc3NC(=O)/C=C/c3ccccc3)CC2)C1=O` gave a growth inhibition of 20%. With `CCC(=O)O.[Ag]` the growth inhibition was 91.2% (active).
